# Shown is part of a subset that was picked to be rich in hits.
# miR122 inh = miR-122 suppressors via Renilla sensor increase, primary screen, cell-based, Huh7 psiCHECK-miR122, Renilla luciferase, single point | hit rate 0.14% among 340,000 | activation, % at 12.5 µM | AID 623901, 2012 | 48 h;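 active = mean activation of 30% or more, with every replicate also reaching 30%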;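 note: 0% = median of neutral control wells and 100% = median of positive control wells; higher luciferase signal means stronger suppression of miR-122 activity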
# The depositor's hits bear a star.
SMILES,miR122 inh
C[C@@H]1CN([C@H](C)CO)C(=O)c2cc(C#CC3(O)CCCC3)cnc2O[C@@H]1CN(C)S(C)(=O)=O,4.6
CC(C)NC(=O)N(C)C[C@@H]1Oc2cc(-c3ccccc3)ccc2S(=O)(=O)N([C@H](C)CO)C[C@@H]1C,-0.1
COc1ccccc1-c1ccc2c(c1)O[C@@H](CN(C)S(=O)(=O)c1ccc(F)cc1)[C@@H](C)CN([C@@H](C)CO)S2(=O)=O,35.9*
C[C@@H]1CN([C@H](C)CO)S(=O)(=O)c2ccc(-c3cncnc3)cc2O[C@H]1CN(C)Cc1ccccn1,5.5
C[C@H]1CN([C@@H](C)CO)S(=O)(=O)c2ccc(C#CCN(C)C)cc2O[C@@H]1CN(C)C(=O)CN(C)C,4.4
CO[C@@H]1CN(C)C(=O)c2cc(NC(C)=O)ccc2OC[C@@H](C)N(C(=O)CN(C)C)C[C@@H]1C,0.1
COc1ccc(-c2ccc3c(c2)O[C@H](CN(C)C(=O)c2ccccc2F)[C@H](C)CN([C@@H](C)CO)S3(=O)=O)cc1,12.9
O=C(c1ccccc1)N1C[C@H]2[C@@H](c3ccccc31)[C@@H](CO)N2C(=O)c1cccc(F)c1,-100.0
C[C@H]1CN([C@@H](C)CO)C(=O)c2cc(C#CC3(O)CCCC3)cnc2O[C@H]1CN(C)S(=O)(=O)c1ccc(F)cc1,2.2
Cc1ccc(-c2cnc3c(c2)C(=O)N([C@H](C)CO)C[C@@H](C)[C@H](CN(C)CC2CCCCC2)O3)cc1,32.1*
CCCC#Cc1ccc2c(c1)O[C@H](CN(C)C(=O)NCCC)[C@H](C)CN([C@@H](C)CO)S2(=O)=O,-10.2
C[C@@H]1CN([C@H](C)CO)C(=O)c2cc(C#Cc3ccc(F)cc3)cnc2O[C@H]1CN(C)Cc1ccccn1,-1.6
Cc1ccc(S(=O)(=O)N(C)C[C@H]2Oc3ncc(C#CCC(C)C)cc3C(=O)N([C@H](C)CO)C[C@@H]2C)cc1,-54.0
CC(C)CC#Cc1ccc2c(c1)O[C@@H](CN(C)C(=O)C1CCOCC1)[C@@H](C)CN([C@@H](C)CO)S2(=O)=O,-29.2
CCCNC(=O)Nc1ccc2c(c1)OC[C@H](C)NC[C@H](C)[C@@H](OC)CN(C)C2=O,-0.1
COc1ccccc1-c1ccc2c(c1)O[C@@H](CN(C)S(=O)(=O)c1ccc(C)cc1)[C@H](C)CN([C@@H](C)CO)S2(=O)=O,3.4
CO[C@@H]1CN(C)C(=O)c2ccc(NC(=O)Nc3ccccc3)cc2OC[C@H](C)N(C(C)=O)C[C@H]1C,-2.0
CC(=O)NC(c1ccc(C)cc1)c1cc(Cl)c2cccnc2c1O (configuration not stated),30.8*
C[C@H](O)C#Cc1ccc2c(c1)O[C@H](CN(C)Cc1cccnc1)[C@@H](C)CN([C@@H](C)CO)S2(=O)=O,1.0
COCC(=O)N1[C@H](CO)[C@H]2c3ccccc3N(C(=O)C3CC3)C[C@H]21,41.7*
C[C@H]1CN([C@@H](C)CO)S(=O)(=O)c2ccc(C#Cc3ccccc3)cc2O[C@@H]1CN(C)S(=O)(=O)c1ccccc1F,-33.4
C[C@@H]1CN([C@H](C)CO)C(=O)c2cc(-c3cccc(F)c3)cnc2O[C@@H]1CN(C)C(=O)c1ccccn1,-0.2
CCC(=O)N(C)C[C@H]1Oc2ncc(C#CCC3CCCC3)cc2C(=O)N([C@@H](C)CO)C[C@@H]1C,7.0
O=C(c1cccc(F)c1)N1C[C@H]2[C@@H](c3ccccc31)[C@@H](CO)N2C(=O)c1ccc(F)cc1,-191.7
Cc1ccc(S(=O)(=O)N(C)C[C@@H]2Oc3cc(C#CC4CCCC4)ccc3S(=O)(=O)N([C@H](C)CO)C[C@H]2C)cc1,-3.1
SMILES,miR122 inh
COC(=O)C[C@@H]1CC[C@@H]2[C@@H](COc3ccc(NC(=O)Nc4cccc(C#N)c4)cc3C(=O)N2C)O1,47.8*
CN(C)CCNc1ncnc2c1sc1nc(N3CCOCC3)c3c(c12)CC(C)(C)SC3,56.1*
C[C@@H]1CN([C@H](C)CO)S(=O)(=O)c2ccc(-c3ccccc3)cc2O[C@H]1CN(C)Cc1cncnc1,-15.8
C[C@H](CO)N1C[C@H](C)[C@@H](CN(C)C(=O)c2cccnc2)Oc2ncc(-c3ccc(C(=O)N(C)C)cc3)cc2C1=O,-4.9
COc1ccc(-c2cnc3c(c2)C(=O)N([C@@H](C)CO)C[C@@H](C)[C@H](CN(C)Cc2ccccn2)O3)cc1,-3.5
C[C@@H]1CN([C@@H](C)CO)C(=O)c2cc(C#CC3CCCCC3)cnc2O[C@H]1CN(C)S(=O)(=O)c1cccc(F)c1,45.5*
CO[C@@H]1CN(C)C(=O)c2cc(NC(C)=O)ccc2OC[C@@H](C)N(C(=O)c2ccccc2)C[C@@H]1C,-3.2
CCc1c(C(=O)NCc2ccccc2Cl)[nH]c(C)c1C(C)=O,-118.3
COCC(=O)N(C)C[C@H]1Oc2cc(-c3cccc(F)c3)ccc2S(=O)(=O)N([C@@H](C)CO)C[C@@H]1C,-6.1
CCCC(=O)OCCNc1cc(Sc2nccn2C)c2nonc2c1[N+](=O)[O-],61.6*
COc1ccc(-c2ccc3c(c2)O[C@H](CN(C)C(=O)c2ccccc2F)[C@@H](C)CN([C@@H](C)CO)S3(=O)=O)cc1,-2.0
COc1ccccc1-c1ccc2c(c1)O[C@H](CN(C)C(C)=O)[C@H](C)CN([C@H](C)CO)S2(=O)=O,-26.1
CC(C)CC#Cc1cnc2c(c1)C(=O)N([C@@H](C)CO)C[C@@H](C)[C@H](CN(C)C(=O)Nc1cc(F)ccc1F)O2,-0.5
CC(C)CC#Cc1cnc2c(c1)C(=O)N([C@H](C)CO)C[C@H](C)[C@@H](CN(C)C(=O)C1CCCCC1)O2,-10.4
CO[C@H]1CN(C)C(=O)c2ccc(NS(=O)(=O)c3ccc(C)cc3)cc2OC[C@@H](C)N(C)C[C@H]1C,1.7
COCC#Cc1ccc2c(c1)O[C@@H](CN(C)C(=O)COC)[C@@H](C)CN([C@H](C)CO)S2(=O)=O,0.9
C[C@@H]1CN([C@H](C)CO)S(=O)(=O)c2ccc(C#CC3CC3)cc2O[C@@H]1CN(C)C(=O)C1CC1,13.8
Cc1cc(C(F)F)n2ncc(C(=O)NCCc3ccccc3Cl)c2n1,33.3*
C[C@H]1CN([C@@H](C)CO)C(=O)c2cc(C#CC3(O)CCCC3)cnc2O[C@H]1CN(C)C(=O)C1CCCCC1,-1.3
COCC(=O)N(C)C[C@@H]1Oc2ncc(C#Cc3ccccc3OC)cc2C(=O)N([C@@H](C)CO)C[C@@H]1C,6.4
CN(C)c1ccc(/C=C/c2ccc3ccccc3[n+]2C)cc1,49.1*
CCCNC(=O)N(C)C[C@H]1Oc2ncc(C#C[C@@H](C)O)cc2C(=O)N([C@@H](C)CO)C[C@H]1C,4.5
C[C@H]1CN([C@@H](C)CO)C(=O)c2cc(Br)cnc2O[C@@H]1CN(C)Cc1ccc2c(c1)OCO2,9.0
COCC#Cc1cnc2c(c1)C(=O)N([C@H](C)CO)C[C@@H](C)[C@@H](CN(C)C(=O)Cc1cccnc1)O2,6.5
C/C=C/c1cnc2c(c1)C(=O)N([C@H](C)CO)C[C@H](C)[C@@H](CN(C)S(=O)(=O)c1ccc(C)cc1)O2,-16.7
SMILES,miR122 inh
CO[C@H]1CN(C)C(=O)c2ccc(NC(=O)Nc3ccccc3)cc2OC[C@@H](C)N(C(C)=O)C[C@H]1C,-2.4
O=S(=O)(Nc1ccccc1)c1ccc(Oc2ncc(C(F)(F)F)cc2Cl)cc1,-94.2
COc1ccc(S(=O)(=O)N(C)C[C@@H]2Oc3cc(-c4ccccc4OC)ccc3S(=O)(=O)N([C@H](C)CO)C[C@H]2C)cc1,-0.2
CCCNC(=O)N(C)C[C@H]1Oc2cc(C#CCOC)ccc2S(=O)(=O)N([C@H](C)CO)C[C@H]1C,-9.7
O=C(c1cccnc1)N1C[C@H]2[C@@H](c3ccccc31)[C@H](CO)N2C(=O)C1CCCC1,40.0*
COCC(=O)N(C)C[C@H]1Oc2cc(C#CC(C)C)ccc2S(=O)(=O)N([C@H](C)CO)C[C@H]1C,21.2

# Assay outcomes (PubChem)
